Consider nine molecules from PubChem BioAssay (NCATS).

Inconclusive results are not listed. Entries that show only a call come without a potency. A number with no mark means an inactive call. Active and inactive are the calls of the source. The call rests on the fitted dose curve; in most records, active means well fitted cell-killing curve with a large enough effect; inconclusive means small, poorly fitted or top-dose-only effect, or effect the other way; inactive means no such curve, though single readings can be large or run the other way.

A short description of the experiment: Viability qHTS for spleen associated tyrosine kinase inhibitor (SYKi) naive MV4-11 cells (AID 1963823). Further: nearly all actives have a fitted effect of over 40% in size. The conditions noted are these: MV4-11 AML viability, CellTiter-Glo luminescence, 72 h; series mostly up to 45 µM. The method, boiled down:
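Read-out: CellTiter-Glo luminescence. Exposure: 72 hr, 37 C, 5% CO2, 95% humidity. Cells: MV4-11 without SYK inhibitor history, 500/well, qHTS format.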
On the technique in general: In qHTS, concentration-response curves come from the screen itself.
Regarding `CC(O)CCc1ccc(O[C@@H]2O[C@H](CO)[C@@H](O)[C@H](O)[C@H]2O)cc1` (some centres undefined), the Potency result was “inactive”. Still for that read-out and setting: with `COc1ccc(CNC(=O)c2sc3nc(C)cc(C)c3c2N)cc1` the entry was “inactive”. Same read-out and setting: with `C[C@@H]1C[C@@H](O)[C@@]23CO[C@@H](O)[C@@H]2CCC[C@@H]3[C@@]12C[C@@H](c1ccoc1)OC2=O` the entry was “inactive”; with `CC1C2=CC(=O)OC2(O)CC2C1C(O)CC1C(C)(CO)CCCC21C` (centres undefined), “inactive”. The same measure, in the same setting: with `CC[C@H](C)[C@@H]1NC(=O)[C@H](Cc2ccc(OC)cc2)NC(=O)CCCSC[C@@H](C(=O)N2CCC[C@H]2C(=O)N[C@@H](CC(C)C)C(=O)NCC(N)=O)NC(=O)[C@H](CC(N)=O)NC(=O)[C@H](CCC(N)=O)NC1=O` the entry was “inactive”. For the molecule `C/C=C(\C)C(=O)O[C@@H](C)[C@H]1CC[C@]2(O)C3CCC4C[C@@H](OC5CC(OC)C(OC6CC(OC)C(OC7CC(OC)C(OC8OC(C)C(OC9OC(CO)C(O)C(O)C9O)C(OC)C8O)C(C)O7)C(C)O6)C(C)O5)CC[C@]4(C)C3[C@H](O)[C@@H](O)[C@]12C` (some centres undefined), the viability (% of control) was 34.7% [at 9.25 µM]. Turning to `C=C/C=C/[C@@H]1OC[C@H](/C=C/C=C/C)[C@H]1O`, the Potency entry is “inactive”.

With `C=C1[C@H](OC(C)=O)[C@H]2[C@@H](OC(C)=O)C(C)C[C@]2(OC(C)=O)C(=O)[C@H](C)/C=C/C(C)(C)C(=O)[C@H](OC(=O)C(C)C)[C@H]1OC(C)=O` (some centres undefined), the Potency entry is “inactive”. On the same count and under the same terms, with `CC1CCC2(OC1)OC1CC3C4CCC5C[C@@H](O[C@@H]6O[C@H](CO[C@@H]7OC[C@@H](O)[C@H](O)[C@H]7O)[C@H](O)[C@H](O)[C@H]6O)CC[C@]5(C)C4CC[C@]3(C)C1C2C` (some centres undefined) the entry was “inactive”.
